The record followed here is PubChem BioAssay (Tox21).

The structures appear in SMILES notation. Records with an inconclusive call do not appear. Calls of active or inactive are those of the source. Unless noted, the call rests on the fitted dose curve; in most records, active means well fitted curve in the direction sought with a large enough effect in the repeat runs; inconclusive means weak or mixed curves; inactive means no such curve, though single readings can be large; an effect the other way counts as inactive or inconclusive.

The nature of assay [1]: qHTS assay to identify small molecule agonists of the RXR signaling pathway - cell viability counter screen (AID 1159529). Further: series mostly up to about 77 µM; nearly all actives have a fitted effect of over 50% in size. In short, it runs like this: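 RXR-alpha-UAS-bla HEK 293T cells in medium with 2% charcoal-stripped FBS were pre-incubated 5 hr, then compound-treated 16 hr at 37 C. Viability was read by CellTiter-Glo luminescence in the same wells as the beta-lactamase assay, with tetraoctyl ammonium bromide as positive control.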

Assay [2] in a line: qHTS assay to identify small molecule antagonists of the retinoid acid receptor (RAR) signaling pathway - cell viability counter screen (AID 1159551). Further: nearly all actives have a fitted effect of over 35% in size. In outline: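 Luminescent ATP quantitation (CellTiter-Glo) gave cell viability in C3RL4 cells exposed to test chemicals for 6 h at 37 C alongside 1 uM final retinol.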
In general terms: Quantitative high-throughput screening tests each substance at several concentrations.

Assay [3] in a line: qHTS assay to identify small molecule antagonists of the retinoic acid receptor (RAR) signaling pathway (AID 1159552; further: nearly all actives have a fitted effect of over 50% in size). In short, it runs like this:
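Retinol signaling pathway inhibitors screened in C3RL4 RARE-luciferase reporter cells seeded overnight at 37 C, then compounds added with 1 uM (final) retinol as pathway substrate. After 6 hr at 37 C, luciferase luminescence read after 30 min at room temperature.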

Assay [4] can be described thus: qHTS assay to identify small molecule agonists of the retinoic acid receptor (RAR) signaling pathway (AID 1159553). Further: potency means the concentration at half of the fitted maximal effect. In outline:
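Luminescence from a RARE-driven luciferase reporter in C3RL4 cells served as the read-out, measured after 30 min with detection reagent at room temperature. Compounds in DMSO were applied for 6 hr at 37 C following overnight seeding.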

Assay [5] can be described thus: qHTS assay to identify small molecule antagonists of the estrogen related receptor (ERR) signaling pathway from Tox21 library - cell viability counter screen (AID 1224834). Further: nearly all actives have a fitted effect of over 30% in size. In outline: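 Fluorescence from CellTiter-Fluor gives the viability read-out, taken 30 min after reagent addition. Before that, ERR cells seeded 6 h earlier were incubated with compounds for 17.5 h at 37 C.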

Assay [6] deals with Luciferin 4-monooxygenase (Photinus pyralis) (UniProt P08659). Nature of the assay: qHTS assay to identify small molecule inhibitors of firefly luciferase (AID 1224835). Further: nearly all actives have a fitted effect of over 25% in size. Further: potency means the concentration at half of the fitted maximal effect. In short, it runs like this:
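Biochemical qHTS: compounds run as interplate titrations against purified firefly enzyme, with D-luciferin and ATP each at its KM concentration. Light output recorded by CCD imaging.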

Assay [7] in a line: qHTS assay to identify small molecule agonists of the constitutive androstane receptor (CAR) signaling pathway - cell viability counter screen (AID 1224836). Further: series mostly up to about 92 µM; nearly all actives have a fitted effect of over 45% in size. In short, it runs like this: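 HepG2 cells stably carrying hCAR and a CYP2B6-2.2kb reporter; 15-concentration compounds plus PK11195 (final 0.75 uM), 23 hr at 37 C/5% CO2. Viability read by CellTiter-Fluor fluorescence.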

Assay [8] is described as follows: qHTS assay to identify small molecule antagonists of the constitutive androstane receptor (CAR) signaling pathway - cell viability counter screen (AID 1224837). Further: series mostly up to about 92 µM; nearly all actives have a fitted effect of over 45% in size. In outline:
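HepG2-CYP2B6-hCAR cells, 2500/well, 4 hr pre-incubation; compound titration, 15 conc.; CITCO 50 nM final; 23 hr, 37 C/5% CO2; CellTiter-Fluor, fluorescence intensity.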

Assay [9] addresses Nuclear receptor subfamily 1 group I member 3 (Homo sapiens) (UniProt Q14994). Nature of the assay: qHTS assay to identify small molecule agonists of the constitutive androstane receptor (CAR) signaling pathway (AID 1224839). Further: nearly all actives have a fitted effect of over 15% in size. Further: potency means the concentration at half of the fitted maximal effect. In short, it runs like this:
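HepG2 cells stably co-transfected with hCAR and a CYP2B6-2.2kb luciferase reporter; compounds at 15 concentrations with 0.75 uM PK11195 present. After 24 hr at 37 C, luciferase read by ONE-Glo luminescence.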

The nature of assay [10]: qHTS assay to identify small molecule antagonists of the estrogen related receptor signaling pathway with the pleiotropic PPARgamma coactivator (PGC) from Tox21 10K library - cell viability counter screen (AID 1224840; active means well fitted cell-killing curve with a large enough effect in the repeat runs, not every such curve was filed as active; further: nearly all actives have a fitted effect of over 40% in size). In short, it runs like this: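 PGC/ERR cells, 2,000/well; 6 h pre-incubation 37 C/5% CO2; cpd in DMSO via pin tool; 17.5 h 37 C; CellTiter-Fluor, 30 min; fluorescence.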

Assay [11] has as its target Thyrotropin receptor (Homo sapiens) (UniProt P16473). Nature of the assay: qHTS assay to identify small molecule agonists of the thyroid stimulating hormone receptor (TSHR) signaling pathway (AID 1224843; calls by dose curve; further: nearly all actives have a fitted effect of over 45% in size). In short, it runs like this: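 TSHR-HEK293 cells in agonist mode, 30 min room-temperature step, then cAMP measured by competitive HTRF (cAMP-d2 with anti-cAMP cryptate) after 1 h at room temperature. Tested at 15 concentrations in triplicate.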

Assay [12] in a line: qHTS assay to identify small molecule agonists of the hypoxia (HIF-1) signaling pathway - cell viability counter screen (AID 1224844; calls by dose curve; further: nearly all actives have a fitted effect of over 50% in size). In short, it runs like this: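 ME-180 HRE-bla cells, 2,000/well, 0.5% dialyzed FBS; 5 hr settle, 17 hr compound at 37C/5% CO2; CCF4-AM reporter read first, then CellTiter-Glo luminescence after 30 min RT.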
Assay [13] addresses Nuclear receptor subfamily 1 group I member 3 (Homo sapiens) (UniProt Q14994). Put plainly: qHTS assay to identify small molecule antagonists of the constitutive androstane receptor (CAR) signaling pathway (AID 1224838).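 Further: HepG2 cells stably expressing hCAR with CYP2B6 luciferase reporter stimulated by CITCO; nearly all actives have a fitted effect of over 40% in size.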 In short, it runs like this:
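HepG2-CYP2B6-hCAR cells; 4 h pre-incubation; cpd (15 conc) + CITCO 50 nM final; 24 h, 37 C/5% CO2; ONE-Glo, luminescence.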

The nature of assay [14]: qHTS assay to identify small molecule antagonists of the estrogen related receptor signaling pathway with the pleiotropic PPARgamma coactivator (PGC) from Tox21 10K library (AID 1224841; call rule not given here; further: series mostly up to about 92 µM; actives are mostly falling curves and most rising ones were filed inactive; nearly all actives have a fitted effect of over 50% in size). In outline: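 PGC/ERR cell line, 2,000 cells/well; 6 h pre-incubation 37 C/5% CO2; compounds (DMSO) pinned in; 18 h, 37 C; One-Glo, 30 min RT; luminescence.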

Chain of Luciferin 4-monooxygenase (Photinus pyralis) (P08659 whole entry, looked up): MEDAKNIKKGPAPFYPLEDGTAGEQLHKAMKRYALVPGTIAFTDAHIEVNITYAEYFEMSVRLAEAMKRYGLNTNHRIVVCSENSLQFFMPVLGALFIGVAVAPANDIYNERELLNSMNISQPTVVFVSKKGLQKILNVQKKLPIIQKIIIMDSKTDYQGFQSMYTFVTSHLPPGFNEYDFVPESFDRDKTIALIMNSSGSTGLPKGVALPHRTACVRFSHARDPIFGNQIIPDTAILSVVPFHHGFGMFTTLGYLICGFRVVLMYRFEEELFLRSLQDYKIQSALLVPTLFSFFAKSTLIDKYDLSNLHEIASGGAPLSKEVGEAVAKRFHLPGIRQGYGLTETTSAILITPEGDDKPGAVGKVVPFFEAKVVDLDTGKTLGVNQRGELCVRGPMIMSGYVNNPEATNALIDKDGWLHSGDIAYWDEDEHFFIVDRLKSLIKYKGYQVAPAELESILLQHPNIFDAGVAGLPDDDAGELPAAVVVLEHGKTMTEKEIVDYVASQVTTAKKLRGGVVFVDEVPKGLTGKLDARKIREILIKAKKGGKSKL
Chain of Thyrotropin receptor (Homo sapiens) (P16473 whole entry, looked up): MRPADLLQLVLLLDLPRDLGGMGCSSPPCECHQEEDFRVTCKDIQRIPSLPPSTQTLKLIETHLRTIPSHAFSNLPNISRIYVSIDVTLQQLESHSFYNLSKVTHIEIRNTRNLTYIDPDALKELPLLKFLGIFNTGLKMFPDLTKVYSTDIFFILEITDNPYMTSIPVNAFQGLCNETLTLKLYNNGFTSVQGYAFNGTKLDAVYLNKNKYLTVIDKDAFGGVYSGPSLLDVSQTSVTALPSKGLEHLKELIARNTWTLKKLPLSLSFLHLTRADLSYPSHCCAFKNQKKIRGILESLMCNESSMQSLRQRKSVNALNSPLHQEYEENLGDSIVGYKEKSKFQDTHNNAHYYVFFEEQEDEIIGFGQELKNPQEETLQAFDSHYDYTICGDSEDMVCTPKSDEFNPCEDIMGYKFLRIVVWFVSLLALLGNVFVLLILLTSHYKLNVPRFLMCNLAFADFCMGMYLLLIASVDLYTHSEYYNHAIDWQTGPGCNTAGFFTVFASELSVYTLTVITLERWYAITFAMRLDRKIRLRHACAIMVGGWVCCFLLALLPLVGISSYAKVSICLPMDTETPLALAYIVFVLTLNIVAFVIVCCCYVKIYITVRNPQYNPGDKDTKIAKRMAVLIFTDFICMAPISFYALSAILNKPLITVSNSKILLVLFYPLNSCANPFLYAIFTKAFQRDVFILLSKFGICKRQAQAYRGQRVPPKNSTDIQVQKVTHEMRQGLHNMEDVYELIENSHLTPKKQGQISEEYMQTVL
Chain of Nuclear receptor subfamily 1 group I member 3 (Homo sapiens) (Q14994 whole entry, looked up): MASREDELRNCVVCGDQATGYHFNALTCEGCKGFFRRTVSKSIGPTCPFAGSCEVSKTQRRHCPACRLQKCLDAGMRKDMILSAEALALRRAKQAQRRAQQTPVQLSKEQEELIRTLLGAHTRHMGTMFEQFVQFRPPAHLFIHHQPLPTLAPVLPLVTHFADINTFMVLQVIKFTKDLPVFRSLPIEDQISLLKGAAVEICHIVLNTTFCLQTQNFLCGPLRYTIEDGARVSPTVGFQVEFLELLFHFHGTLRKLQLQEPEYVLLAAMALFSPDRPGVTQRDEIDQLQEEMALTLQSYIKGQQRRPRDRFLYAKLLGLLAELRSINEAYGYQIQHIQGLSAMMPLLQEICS

Regarding `CC(C)[N+](=O)[O-]`, the Potency result in assay [1], in assay [2], in [3], in assay [4], in [5] and in assay [6] was “inactive” throughout. Further, the Potency entry in assay [7], in assay [8], in assay [9], in assay [10], in [11] and in assay [12] was “inactive” each time.
Consider `CCCCN(CCCCO)N=O`, for which the Potency result in assay [1], in assay [2], in assay [3], in assay [4], in assay [5] and in [6] was “inactive” throughout. For the same compound, the Potency entry in assay [7], in assay [8], in [13], in assay [10], in assay [14] and in assay [11] was “inactive” each time. In addition, the Potency entry in assay [12] is “inactive”.
For the compound `O=C1OC(=O)C2C1C1(Cl)C(Cl)=C(Cl)C2(Cl)C1(Cl)Cl` (centres undefined), the Potency entry in assay [1], in assay [2], in assay [3], in assay [4], in assay [5] and in assay [6] was “inactive” each time. Also, the Potency entry in assay [7], in [8], in [13], in assay [9], in [10] and in assay [11] was “inactive” each time.
In the case of `CCOP(=S)(OCC)Oc1cc(-c2ccccc2)on1`, the Potency entry in [1], in assay [2], in assay [3], in assay [5], in [7] and in assay [8] was “inactive” in each case. The Potency result in [13], in assay [10] and in assay [12] was “inactive” in each case. The Potency in assay [6] is 31.7 µM (active); in assay [9], 34.4 µM (active).
For the compound `CCS(=O)(=O)CCSP(=O)(OC)OC`, the Potency entry in [1], in assay [2], in assay [3], in [4], in assay [5] and in assay [6] was “inactive” each time. The Potency result in [7], in [8], in assay [9], in assay [10], in [14] and in assay [11] was “inactive” in each case. In addition, the Potency entry in [12] was “inactive”.
Take `C[N+](C)=CCl`: the Potency entry in assay [1], in [2], in [3], in [4], in assay [5] and in assay [6] was “inactive” in each case. In addition, the Potency result in assay [7], in assay [8], in [10] and in assay [11] was “inactive” each time.
For `CC(C1CC1)C(O)(Cn1cncn1)c1ccc(Cl)cc1` (centres undefined), the Potency result in assay [1], in assay [2], in [3], in assay [4], in assay [5] and in assay [6] was “inactive” throughout. In addition, the Potency entry in assay [7], in assay [8], in assay [10], in assay [11] and in assay [12] was “inactive” each time.
On to `Clc1ccccc1N1CCNCC1`, for which the Potency entry in assay [1], in [2], in [3], in assay [4], in [5] and in [6] was “inactive” each time. Moreover, the Potency entry in assay [7], in assay [8], in assay [10], in assay [11] and in assay [12] was “inactive” throughout.
As for `OC(c1ccc(F)cc1)(c1cncnc1)c1ccccc1Cl` (centres undefined), the Potency entry in [1], in assay [2], in assay [3], in assay [4], in assay [5] and in [6] was “inactive” in each case. Further, the Potency result in assay [7], in [8], in assay [13], in [9], in assay [10] and in assay [12] was “inactive” each time.
For the compound `c1coc(-c2nc3ccccc3[nH]2)c1`, the Potency entry in [1], in [2], in assay [3], in [5], in assay [7] and in assay [8] was “inactive” each time. Further, the Potency result in [13], in assay [10], in assay [11] and in assay [12] was “inactive” in each case. Besides, the Potency in [4] is 3.86 µM (active); in assay [6], 28.3 µM (active); in assay [9], 7.7 µM (active).
`NC(=S)C(N)=S`: the Potency result in [1], in [2], in assay [3], in [4], in [5] and in assay [6] was “inactive” throughout. The Potency entry in assay [7], in assay [8], in assay [13], in assay [9] and in [10] was “inactive” each time.
